20 compounds from PubChem BioAssay (NCI) can be followed below.

Among the test systems are SR leukemia; RPMI-8226 leukemia; OVCAR-8 ovarian; OVCAR-5 ovarian; OVCAR-4 ovarian; SK-OV-3 ovarian; IGROV1 ovarian; OVCAR-3 ovarian; HS 578T breast; NCI/ADR-RES ovarian.
Assay in all cases: NCI-60 one-dose screen, 48 h (100 = growth as untreated, 0 = no growth, -100 = all killed)
Conditions in all cases: 10 µM

About 83,000 compounds went through this panel and 20% of them were active in at least one assay; those are over-represented in the sample as a whole.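 Cells were grown in 96-well plates and exposed to the test compound at a single concentration for 48 hours; results are reported as percent growth, with values below 10 considered active.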 Unmarked numbers belong to inactive results. The source made the active and inactive calls.

Turning to `CS(=O)(=O)Nc1ccc(OCc2nnc(-c3ccc(Cl)cc3)o2)c(F)c1`, the growth is 81.2% with SR leukemia; 87.9% in the experiment with RPMI-8226 leukemia; 98.1% in the experiment with OVCAR-8 ovarian; 99.5% in the experiment on OVCAR-5 ovarian; 82.1% in the experiment with OVCAR-4 ovarian; 88.8% in the experiment with SK-OV-3 ovarian. Also, the growth in the experiment on IGROV1 ovarian is 104%; in the experiment with OVCAR-3 ovarian it was 107%; in the experiment on HS 578T breast, 98.1%; with NCI/ADR-RES ovarian, 96.9%.

`O=[N+]([O-])c1ccc(Br)o1`: the growth with SR leukemia was 108%; in the experiment with RPMI-8226 leukemia it was 106%; in the experiment on OVCAR-8 ovarian it was 108%; in the experiment with OVCAR-5 ovarian, 95.4%; in the experiment on OVCAR-4 ovarian, 122%; with SK-OV-3 ovarian, 104%. For the same compound, the growth is 101% in the experiment on IGROV1 ovarian, 111% in the experiment on OVCAR-3 ovarian, 113% in the experiment on HS 578T breast and 99.5% in the experiment with NCI/ADR-RES ovarian.

On to `[O-]c1c[n+](-c2ccc(Cl)cc2)no1`, for which the growth with SR leukemia was 97.9%; with RPMI-8226 leukemia, 101%; in the experiment on OVCAR-8 ovarian, 106%; in the experiment with OVCAR-5 ovarian it was 96.7%; with OVCAR-4 ovarian, 82.1%; in the experiment with SK-OV-3 ovarian it was 105%. In addition, the growth with IGROV1 ovarian is 80.7%; with OVCAR-3 ovarian, 104%; in the experiment on HS 578T breast, 101%; with NCI/ADR-RES ovarian, 103%.

Take `C#CCn1c(-c2cccc(OCCCCl)c2)nc2c1c(=O)n(C)c(=O)n2C`: the growth was 43.6% in the experiment on SR leukemia; 10.5% in the experiment with RPMI-8226 leukemia; 54.8% in the experiment on OVCAR-8 ovarian; 98.9% in the experiment on OVCAR-5 ovarian; 57% in the experiment on OVCAR-4 ovarian; 93.7% with SK-OV-3 ovarian. For the same compound, the growth in the experiment with IGROV1 ovarian is 73.9%; in the experiment on OVCAR-3 ovarian, 58.1%; with HS 578T breast, 99%; in the experiment on NCI/ADR-RES ovarian, 66.1%.

Consider `c1ccc(CNc2nc(Nc3ccc(-c4nc5ccccc5[nH]4)cc3)c3cn[nH]c3n2)cc1`, for which the growth was -13.8% (active) in the experiment with SR leukemia; 2.15% (active) with RPMI-8226 leukemia; -12.5% (active) with OVCAR-8 ovarian; 41.1% in the experiment with OVCAR-5 ovarian; 25.7% in the experiment with OVCAR-4 ovarian; 10.8% in the experiment on SK-OV-3 ovarian. Besides, the growth is 36.2% with IGROV1 ovarian, -38.1% (active) in the experiment on OVCAR-3 ovarian, -6.55% (active) with HS 578T breast and 6.33% (active) with NCI/ADR-RES ovarian.

Regarding `Cc1cc(C)c2c(Nc3ncnc4c3sc3nc(C)cc(C)c34)n[nH]c2n1`, the growth is 94% with SR leukemia; 98.9% in the experiment on RPMI-8226 leukemia; 97.8% with OVCAR-8 ovarian; 95.2% with OVCAR-5 ovarian; 86.3% with OVCAR-4 ovarian; 106% in the experiment with SK-OV-3 ovarian. Also, the growth was 120% in the experiment on IGROV1 ovarian, 101% in the experiment on OVCAR-3 ovarian, 105% in the experiment with HS 578T breast and 100% in the experiment with NCI/ADR-RES ovarian.

For the compound `Cc1ccc(C)c(S(=O)(=O)NC2c3ccccc3Oc3ccccc32)c1`, the growth in the experiment with SR leukemia was 63%; in the experiment with RPMI-8226 leukemia it was 98.2%; in the experiment with OVCAR-8 ovarian, 90.6%; in the experiment with OVCAR-5 ovarian, 103%; in the experiment on OVCAR-4 ovarian, 92.6%; in the experiment on SK-OV-3 ovarian, 102%. Besides, the growth in the experiment with IGROV1 ovarian is 96%; in the experiment on OVCAR-3 ovarian, 95.9%; in the experiment with HS 578T breast it was 107%; with NCI/ADR-RES ovarian, 88.5%.

Consider `COc1ccc(NC(=O)CCn2cnc3c(cc(-c4ccccc4)n3-c3ccccc3)c2=O)cc1`, for which the growth is 95.7% in the experiment on SR leukemia; 93.4% in the experiment with RPMI-8226 leukemia; 102% with OVCAR-8 ovarian; 94.7% in the experiment with OVCAR-5 ovarian; 72.1% with OVCAR-4 ovarian; 58.1% in the experiment with SK-OV-3 ovarian. For the same compound, the growth was 78.9% with IGROV1 ovarian, 98% in the experiment on OVCAR-3 ovarian, 46% with HS 578T breast and 63% in the experiment on NCI/ADR-RES ovarian.

As to `CC(=O)Oc1ccc(C2=Cc3ccc(OC(C)=O)cc3OC2C)cc1` (stereo not given), the growth in the experiment with SR leukemia was 8.85% (active); in the experiment with RPMI-8226 leukemia, 19.5%; in the experiment with OVCAR-8 ovarian, 60.9%; in the experiment on OVCAR-5 ovarian, 122%; with OVCAR-4 ovarian, 79.4%; in the experiment on SK-OV-3 ovarian it was 81%. The growth was 55.8% in the experiment with IGROV1 ovarian, 33.1% with OVCAR-3 ovarian, 42.8% in the experiment with HS 578T breast and 25% in the experiment on NCI/ADR-RES ovarian.

Turning to `O=c1c2cccc3c(Nc4ccc(Br)cn4)ccc(c32)c2nc3ccccc3n12`, the growth is 52.9% in the experiment on SR leukemia; 56.2% in the experiment with RPMI-8226 leukemia; 103% in the experiment with OVCAR-8 ovarian; 90.7% in the experiment with OVCAR-5 ovarian; 53.7% with OVCAR-4 ovarian; 94.3% in the experiment on SK-OV-3 ovarian. Further, the growth in the experiment on IGROV1 ovarian is 48.9%; with OVCAR-3 ovarian, 94.1%; with HS 578T breast, 81.2%; with NCI/ADR-RES ovarian, 93.5%.

Consider `CCCCCCCCCCCCc1ccc(C(=O)/C=C/C(=O)O)cc1`, for which the growth is -28.1% (active) in the experiment on SR leukemia; 6.04% (active) in the experiment with RPMI-8226 leukemia; 67.1% in the experiment on OVCAR-8 ovarian; 94.1% in the experiment on OVCAR-5 ovarian; 70.9% in the experiment with OVCAR-4 ovarian; 98.6% with SK-OV-3 ovarian. Moreover, the growth with IGROV1 ovarian was 72.7%; in the experiment with OVCAR-3 ovarian it was 47%; with HS 578T breast it was 93.7%; in the experiment with NCI/ADR-RES ovarian, 100%.

Consider `CNC(=S)Sc1ccc([N+](=O)[O-])cc1[N+](=O)[O-]`, for which the growth in the experiment with SR leukemia is 17.3%; with RPMI-8226 leukemia it was 13.7%; in the experiment with OVCAR-8 ovarian, 81.3%; with OVCAR-5 ovarian, 93.7%; with OVCAR-4 ovarian it was 77.1%; in the experiment with SK-OV-3 ovarian, 80.2%. Moreover, the growth is 104% in the experiment with IGROV1 ovarian, 36.3% in the experiment on OVCAR-3 ovarian, 88.2% in the experiment on HS 578T breast and 92.5% in the experiment on NCI/ADR-RES ovarian.

`CCCCCCCOc1cccc(/C=C2/C(=O)N=C3SCCCN32)c1`: the growth was 47.9% with SR leukemia; 40.8% in the experiment with RPMI-8226 leukemia; 71.6% in the experiment on OVCAR-8 ovarian; 91.2% in the experiment on OVCAR-5 ovarian; 63.1% in the experiment with OVCAR-4 ovarian; 88% in the experiment on SK-OV-3 ovarian. The growth in the experiment on IGROV1 ovarian was 79.9%; in the experiment on OVCAR-3 ovarian, 50.9%; in the experiment on HS 578T breast, 91.4%; in the experiment on NCI/ADR-RES ovarian, 56.8%.

For `NS(=O)(=O)c1ccc(N2N=C(c3ccc(-c4ccccc4)cc3)CC2c2ccc(Cl)cc2)cc1` (stereo not given), the growth with SR leukemia was 73.5%; in the experiment on RPMI-8226 leukemia it was 63.4%; in the experiment on OVCAR-8 ovarian it was 78%; with OVCAR-5 ovarian it was 95%; in the experiment with OVCAR-4 ovarian, 76.1%; with SK-OV-3 ovarian it was 95%. Also, the growth was 88.1% with IGROV1 ovarian, 94.3% with OVCAR-3 ovarian, 88.6% in the experiment with HS 578T breast and 84.5% in the experiment on NCI/ADR-RES ovarian.

For `CCOC(=S)Sc1ccc([N+](=O)[O-])cc1[N+](=O)[O-]`, the growth is 18.3% with SR leukemia; 11.9% in the experiment with RPMI-8226 leukemia; 93.3% in the experiment on OVCAR-8 ovarian; 99.2% in the experiment with OVCAR-5 ovarian; 113% with OVCAR-4 ovarian; 97.1% with SK-OV-3 ovarian. The growth in the experiment on IGROV1 ovarian is 99.2%; in the experiment on OVCAR-3 ovarian, 62.2%; with HS 578T breast it was 98%; with NCI/ADR-RES ovarian, 102%.

On to `Fc1ccc(Nc2ccnc(N3CCN(c4ccnc5cc(Cl)ccc45)CC3)n2)cc1`, for which the growth in the experiment on SR leukemia is 31%; with RPMI-8226 leukemia, 23.9%; in the experiment with OVCAR-8 ovarian, 36.6%; in the experiment on OVCAR-5 ovarian, 55.9%; with OVCAR-4 ovarian it was 33.1%; in the experiment with SK-OV-3 ovarian, 56%. Further, the growth with IGROV1 ovarian is 43.7%; with OVCAR-3 ovarian, 44.1%; with HS 578T breast, 61.4%; in the experiment with NCI/ADR-RES ovarian, 44.1%.

Regarding `CC(C)C[C@H](NC(=O)CCn1ccc2ccccc2c1=O)B(O)O`, the growth was 8.08% (active) with SR leukemia; 10.4% with RPMI-8226 leukemia; 72.4% with OVCAR-8 ovarian; 65.6% in the experiment on OVCAR-5 ovarian; 85.9% in the experiment with OVCAR-4 ovarian; 77.8% in the experiment with SK-OV-3 ovarian. In addition, the growth was 93.6% in the experiment on IGROV1 ovarian, 28.8% in the experiment with OVCAR-3 ovarian, 63.3% with HS 578T breast and 87.9% in the experiment with NCI/ADR-RES ovarian.

Take `COc1ccc(C2=NNC(c3sc(Cl)nc3Cl)C2)cc1` (stereo not given): the growth in the experiment with SR leukemia was 2.77% (active); with RPMI-8226 leukemia, 81%; with OVCAR-8 ovarian, 70.3%; in the experiment on OVCAR-5 ovarian, 123%; with OVCAR-4 ovarian, 80.5%; with SK-OV-3 ovarian, 90%. For the same compound, the growth in the experiment on IGROV1 ovarian was 63.3%; with OVCAR-3 ovarian it was 61.9%; with HS 578T breast it was 114%; in the experiment with NCI/ADR-RES ovarian it was 105%.

`CCC(CCNc1cc(OC)cc2cccnc12)CN1C(=O)c2ccccc2C1=O` (stereo not given): the growth was 109% with SR leukemia; 95.1% in the experiment on RPMI-8226 leukemia; 109% in the experiment with OVCAR-8 ovarian; 111% in the experiment on OVCAR-5 ovarian; 16.9% in the experiment with OVCAR-4 ovarian; 95.7% with SK-OV-3 ovarian. For the same compound, the growth was 113% in the experiment with IGROV1 ovarian, 106% with OVCAR-3 ovarian, 177% in the experiment with HS 578T breast and 89.9% in the experiment on NCI/ADR-RES ovarian.

On to `CCOC(=O)[C@@H]1[C@H](c2ccccc2)[C@H]([N+](=O)[O-])[C@H](c2cn(-c3ccccc3)nc2C)N1Cc1ccccc1`, for which the growth in the experiment with SR leukemia was 46.9%; with RPMI-8226 leukemia it was 50%; in the experiment on OVCAR-8 ovarian, 71.4%; with OVCAR-5 ovarian it was 106%; in the experiment on OVCAR-4 ovarian it was 77.5%; in the experiment on SK-OV-3 ovarian it was 84.3%. Besides, the growth in the experiment with IGROV1 ovarian was 99.9%; in the experiment with OVCAR-3 ovarian it was 82.8%; in the experiment on HS 578T breast, 90.5%; in the experiment with NCI/ADR-RES ovarian, 71.6%.
